In PubChem BioAssay AID777 (Sanford-Burnham Center for Chemical Genomics, 2007):
Among all 96,000 compounds or so, about 19,000 (20%) were called active.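 The calls were made as follows: active = blocking of liver enzyme CYP2C9 beyond about 50% at 5 µM (limit read from the data); inactive = the rest.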 Only a sample is shown.

target: Cytochrome P450 2C9 (Homo sapiens) (UniProt P11712); experiment: blockers of cytochrome P450 2C9 activity – biochemical, luminescence, ADME assay, primary screen (AID 777); conditions: CYP2C9 Supersomes, luciferin-H conversion, at 5 µM, active compounds read high
Sequence (P11712 whole entry, looked up): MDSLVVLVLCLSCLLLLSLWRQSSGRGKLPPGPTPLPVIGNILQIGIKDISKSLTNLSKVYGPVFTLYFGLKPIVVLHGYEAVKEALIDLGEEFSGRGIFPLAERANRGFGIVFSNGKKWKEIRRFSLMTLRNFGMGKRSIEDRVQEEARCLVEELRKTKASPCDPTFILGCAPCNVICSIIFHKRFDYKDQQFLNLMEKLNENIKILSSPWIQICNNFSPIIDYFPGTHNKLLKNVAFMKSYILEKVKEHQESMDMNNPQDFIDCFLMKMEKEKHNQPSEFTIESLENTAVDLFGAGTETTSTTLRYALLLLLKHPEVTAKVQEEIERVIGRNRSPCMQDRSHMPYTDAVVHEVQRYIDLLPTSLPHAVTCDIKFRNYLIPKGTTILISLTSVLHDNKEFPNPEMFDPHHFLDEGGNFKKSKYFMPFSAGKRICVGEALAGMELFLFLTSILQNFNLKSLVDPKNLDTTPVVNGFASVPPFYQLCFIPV

inhibition, active:
CC(C)n1c(SCC(=O)Nc2ccccc2N2CCCCC2)nc2c1c(=O)n(C)c(=O)n2C 87.2%
C=CCNC(=O)CSc1nc2sc(C)c(C)c2c(=O)[nH]1 58.1%
O=C(CCN1C(=O)c2ccccc2C1=O)Nc1ccncc1 65.7%
Cc1[nH]nc(-c2ccc(OCc3cnn(-c4ccccc4)c3)cc2O)c1Oc1ccc(Cl)cc1 66.2%
O=C(Nc1cccc(NC(=O)N2CCN(c3ccccc3)CC2)c1)N1CCN(c2ccccc2)CC1 54%
COc1ccccc1N(C(=O)Cn1nnc2ccccc21)C(C(=O)NCc1ccco1)c1ccc(C)o1 (configuration not stated) 70.3%
Cc1ccc(-c2nnn(CC(=O)N(CCO)C(C(=O)NC(C)(C)C)c3ccncc3)n2)cc1 (configuration not stated) 76.1%
O=c1/c(=C/c2ccc(CNS(=O)(=O)c3ccccc3)o2)sc2n1CCN=2 71.2%
CC(C)Cn1c(CN(Cc2ccccc2)Cc2ccccc2)nc2c1c(=O)n(C)c(=O)n2C 72.2%
O=C(CN(c1ccccc1)S(=O)(=O)c1ccc(Cl)cc1)Nc1ccccc1C(=O)N1CCCC1 92.2%
O=S(=O)(Nc1ccccn1)c1ccc(Oc2ccccc2)cc1 81.4%
Cc1occc1C(=O)Nc1nnc(-c2ccncc2)s1 90.1%

inhibition, inactive:
CCc1ccc(Nc2ncc3c(n2)CC(c2ccco2)CC3=O)cc1 (configuration not stated) 8.9%
O=C(c1ccccc1-c1ccccc1)N1CCOCC1 5%
CCCc1cc(=O)n2[nH]c(SCc3ccccc3)nc2n1 43.9%
Cc1cnc(NC(=O)CSc2nnc(-c3ccc(Cl)cc3Cl)n2N)s1 46.7%
O=C(c1ccc(Cl)cc1)c1ccc(OCC(O)CN2CCCCC2)cc1 (configuration not stated) 7.1%
CC(Sc1nnc(Cc2ccc([N+](=O)[O-])cc2)o1)C(N)=O (configuration not stated) -1.5%
CC(C)C(=O)N1c2ccccc2NC2=C(C(=O)CCC2)C1c1ccc(N(C)C)cc1 (configuration not stated) 16.8%
O=C(CN1CCOCC1)Nc1cc(Cl)ccc1Cl -138%
CCOC(=O)C1=C(c2ccccc2)N=C2SCC(=O)N2C1c1ccc(O)c(OC)c1 (configuration not stated) 33.1%
Clc1ccccc1SCc1nc2ccccc2[nH]1 36.9%
Cc1cccc2cc(CN(Cc3ccc4c(c3)OCO4)Cc3nnnn3C3CCCC3)c(=O)[nH]c12 38.4%
Cc1cc(Cl)ccc1N1C(=O)CC(SCCC(=O)O)C1=O (configuration not stated) 35.2%
COC(=O)Nc1ncc(CN2CCCCC2)s1 3.8%
O=C(COc1ccccc1)NCc1ccc2c(c1)OCO2 32.4%
CC1(C)Cc2c(sc3nc4n(c(=N)c23)CCCCC4)CO1 3.2%
O=S(=O)(c1ccc(Br)cc1)n1ccc2ccccc21 -2.4%
NC(=O)N1CCCC1C(=O)Nc1ccc(Cl)c(Cl)c1 (configuration not stated) 14.9%
C/C(=N\NC(=O)c1ccccc1C)c1ccc(N2CCOCC2)cc1 -40.9%
CCOC(=O)C1CCc2nc3ccccc3c(=O)n21 (configuration not stated) 3.3%
O=C(NC1CCCCC1)C1CC(=O)N(CCc2ccccc2)C1 (configuration not stated) -4.8%
CCN(CC)CCN1C(=O)C(=O)/C(=C(/O)c2ccccc2)C1c1ccccc1F (configuration not stated) -5.9%
O=C(NCCC1=CCCCC1)C1CCN(Cc2cnn(-c3ccccc3)c2-n2cccc2)CC1 48.5%
O=c1[nH]nc(Cc2ccccn2)c2ccccc12 -9.2%
CN1CCN(S(=O)(=O)c2ccc3[nH]cc(C(=O)O)c(=O)c3c2)CC1 2.4%
Cc1ccsc1CNn1cnnc1SCc1ccccc1F 13.9%
O=C(c1cccc2ccccc12)N1CCN(c2ccccc2F)CC1 -14.7%
CCN(CC)C(=O)N1CCN(C(=O)c2ccc(C)cn2)CC1 -1%
Cn1c(/C(C#N)=C2/CCCCCN2)nc2ccccc21 29.5%
COc1ccc(-c2nnc(SCC(=O)c3cccs3)o2)c(OC)c1 16.1%
COc1ccc(CCN(C)CCN2C(=O)c3ccccc3C2=O)cc1OC -9.6%
Cc1cc(C)c(OCC(=O)N/N=C/c2ccco2)c(C)c1 -17.6%
CC(=O)c1ccc(-n2nnnc2SCC(=O)N2CCN(C(=O)c3ccco3)CC2)cc1 5.3%
CN1CCCC(OC(=O)COc2ccc(Br)cc2)C1 (configuration not stated) -1.2%
COc1ccc(C(=O)Nc2nncs2)c(OC)c1 -1.4%
O=C(O)c1ccc(-n2cccc2)cc1O 4.7%
CCCC(=O)Nc1ccc(C(=O)NCCCn2ccnc2)cc1 42.1%
CC(=O)c1c(N2CCOCC2)nc(=S)n(-c2cc(C)ccc2C)c1C -8.6%
CNC(=O)NCCN1CCCC1=O 35.9%
Cc1ccccc1C(=O)Nc1cccc(-c2nnc(SCC(=O)O)n2C)c1 -11.4%
Cc1nc2ccccc2c2oc(C(=O)NCC3CCCO3)cc12 (configuration not stated) 0.9%
CSc1nnc2c(n1)OC(c1ccsc1)N(C(C)=O)c1ccccc1-2 (configuration not stated) 10%
COc1ccc(CCNC(=O)CN2CCC(n3nnc4cc(F)ccc43)CC2)cc1OC 28.1%
CCCCC(=O)Nc1ccc2c(c1)C(=O)NC2=O 14%
Cc1cc2ccccc2n2c(SCC(=O)N3CCN(C(=O)c4ccco4)CC3)nnc12 -4.3%
CCCCOc1ccc(-c2nnc(-c3ccco3)o2)cc1 19.4%
CC1=CC(C)(C)Nc2ccc(OC(=O)CN3C(=O)C4CCCCC4C3=O)cc21 (configuration not stated) 10.9%
COC(=O)c1ccccc1NC(=O)c1cncc(Br)c1 -3.1%
C=C(Br)Cn1c(CCCC)nc2ccccc21 35%
COC(=O)c1ccc2c(c1)S(=O)(=O)NC(=NCCCN1CCOCC1)S2 11.4%
O=C(c1cc(-c2cccs2)on1)N1CCCCC1 -21.4%
